The other results are listed elsewhere or left out. A call without a number means that no potency is given here. Inconclusive results are not listed. Calls of active or inactive are those of the source. Calls follow the shape of the dose curve; as a rule, active = well fitted inhibition curve with a large enough effect in the main read-out, with a control signal flat; inconclusive = small, poorly fitted or top-dose-only effect, or a change in a side signal; inactive = no such curve, though single readings can be large or run the other way.
Molecular target: Caspase-7 (Homo sapiens) (UniProt P55210)
Test: Concentration-Response Counterscreen for Redox Active Inhibitors of Caspase-7: Cysteine
Details: caspase-7 enzyme with cysteine, fluorogenic substrate; series mostly up to 57.5 µM
Text: NIH Molecular Libraries Screening Centers Network [MLSCN]
NIH Chemical Genomics Center [NCGC]
PI Name: Dr. James Wells,
Dr. Enrique Perez-Paya, Dr.Janice Williams, Dr. Dennis Wolan, a person
The caspases (Cysteine Aspartyl Protease) comprise a related family of 14 dimeric proteases that are critical mediators of apoptosis (programmed cell death) and inflammation. The caspases represent an important class of drug targets for stroke, ischemia, cancer and inflammatory diseases. […] One goal of this project was to identify compounds that act as allosteric inhibitors via stabilizing the procaspase form of the enzyme. […]
The biochemical assay was configured using purified caspase 7 at a high enzyme concentration to promote formation of the homodimers and thus facilitate the identification of allosteric inhibitors. […] After initiation of the assay with substrate the plates were rapidly read using an automated robotic system (Kalypsys, Inc.) to maintain consistent timing. […] Product formation was also measured after 1 hour. […]
Caspase 7 was prepared in buffer (50 mM HEPES pH 7.5, 50 mM KCl, 200 mM NaCl, 10 mM Cys (Aldrich cat# 861677), 0.1% CHAPS) at a concentration of 66.6 nM and 3 uL was dispensed to all wells using black solid Kalypsys 1536-well plates. […] The plates were then exposed using 405 nm excitation/520 nm emission filters for 4 sec and read at 20 sec intervals for 3 min. […]

Sequence of Caspase-7 (Homo sapiens) (P55210 24-198 limits assumed): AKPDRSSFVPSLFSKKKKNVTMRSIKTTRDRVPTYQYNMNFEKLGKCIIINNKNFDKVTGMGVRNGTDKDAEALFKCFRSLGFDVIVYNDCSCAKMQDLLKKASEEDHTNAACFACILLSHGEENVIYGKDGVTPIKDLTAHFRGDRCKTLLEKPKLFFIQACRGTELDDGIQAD
Sequence of Caspase-7 (Homo sapiens) (P55210 207-303 limits assumed): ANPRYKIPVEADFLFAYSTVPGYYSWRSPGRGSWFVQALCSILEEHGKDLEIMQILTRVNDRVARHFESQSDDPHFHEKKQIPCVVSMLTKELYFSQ

Row | SMILES | Potency
1 | CCN1C(=O)/C(=C2/Sc3ccccc3N2CCCS(=O)(=O)O)SC1=S | inactive
2 | N#CC1=C(N)Oc2cc(O)ccc2C1C1CCCCC1 (configuration not stated) | 25.1 µM (active)

Reference: PubChem BioAssay AID908 (National Center for Advancing Translational Sciences (NCATS), 2007)
